The list is not random: actives were taken first. Their share in the collection is about 6.3%.
ATXN2 expr inh = Primary qHTS for Inhibitors of ATXN expression; HEK-293 ATXN2-luciferase reporter, luminescence, 24 h; Potency, µM (highest dose often 57 µM), for inactives: at the highest dose activity change, negative = inhibition, hits mostly inhibitors; hit rate 0.72% among 360,000; note: % is set by controls: 0 for no effect and ±100 for the full control effect; nearly all actives have a fitted effect of over 55% in size
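qHTS (up to 57 uM final) was run with 24 h compound exposure of reporter cells at 37 °C. Each well was multiplexed: SteadyGlo luminescence measured ATXN2-luciferase expression after a fluorogenic Gly-Phe-AFC viability readout (25 uM final).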
TGFb inhibitor = qHTS for Inhibitors of TGF-b | HepG2 CAGA-GFP TGF-b/SMAD3 reporter, GFP fluorescence, 18 h; TGF-beta stimulated, 500 pg/mL final | Potency, µM (titrated, usually from 46.1 µM), without a hit: at the top dose activity, negative = inhibition, actives largely listed as inhibitors | hit rate 1.2% among 410,000 | AID 588855, 2011; note: % is set by controls: 0 for no effect and ±100 for the full control effect; nearly all actives have a fitted effect of over 65% in size
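HEPG2 CAGA-GFP reporter cells (1000/well, DMEM with 1% FBS) received compounds, then recombinant TGF-beta at 500 pg/mL final for 18 hours at 37 degrees C. Per-cell GFP summed per well was normalised to unstimulated and stimulated DMSO controls before curve fitting.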
Gal4-VP16 FLuc = VP16 counterscreen qHTS for inhibitors of ROR gamma transcriptional activity; Drosophila S2 Gal4-VP16 UAS-luciferase, luminescence, 20 h; Potency, µM (doses to about 53.6 µM), without a hit: at the top dose activity, negative = inhibition, usual class: inhibitors; hit rate 3.5% among 310,000;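 note: Gal4-VP16 expression switched on by copper sulfate through the metallothionein promoter; % is set by controls: 0 for no effect and ±100 for the full control effect; nearly all actives have a fitted effect of over 50% in size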
HepG2 tox = qHTS for Inhibitors of TGF-b: Cytotox Counterscreen; HepG2 CAGA-GFP viability, ATP luminescence, 18 h; Potency, µM (top dose mostly 46.1 µM), without a hit: at the top dose activity change, negative = cytotoxicity, usual class: cytotoxic; hit rate 0.76% among 410,000; AID 588856, 2011
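CellTiter-Glo luminescence gave cytotoxicity after 18 hours at 37 degrees C. The cells were HepG2 CAGA-GFP in 1% FBS DMEM, stimulated with 500 pg/mL TGF-beta after compound addition. %Activity was normalised to no-cell wells (complete cell-killing) and DMSO (no toxicity), and curves were fitted and classified.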
ATXN viability = Viability Counterscreen for Primary qHTS for Inhibitors of ATXN expression; AID 651635, 2014; hit rate 0.49% among 400,000; S2 cells (HEK-293 line with an ATXN2-luciferase reporter) viability, CellTiter-Fluor protease fluorescence, 24 h; Potency, µM (top dose mostly 56.7 µM), most hits filed as cytotoxic; note: nearly all actives have a fitted effect of over 40% in size
RORgamma inh = qHTS for inhibitors of ROR gamma transcriptional activity. Drosophila S2 Gal4-RORgamma UAS-luciferase reporter, 20 h. AID 2551, 2010. Nuclear receptor ROR-gamma (Mus musculus), P51450. hit rate 5.4% among 310,000. Potency, µM (titrated, usually from 53.6 µM), for the others: at the highest dose activity change, negative = inhibition, actives largely listed as inhibitors; note: % is set by controls: 0 for no effect and ±100 for the full control effect; nearly all actives have a fitted effect of over 60% in size
Target sequence (P51450 whole entry, looked up, the tested form may be a part): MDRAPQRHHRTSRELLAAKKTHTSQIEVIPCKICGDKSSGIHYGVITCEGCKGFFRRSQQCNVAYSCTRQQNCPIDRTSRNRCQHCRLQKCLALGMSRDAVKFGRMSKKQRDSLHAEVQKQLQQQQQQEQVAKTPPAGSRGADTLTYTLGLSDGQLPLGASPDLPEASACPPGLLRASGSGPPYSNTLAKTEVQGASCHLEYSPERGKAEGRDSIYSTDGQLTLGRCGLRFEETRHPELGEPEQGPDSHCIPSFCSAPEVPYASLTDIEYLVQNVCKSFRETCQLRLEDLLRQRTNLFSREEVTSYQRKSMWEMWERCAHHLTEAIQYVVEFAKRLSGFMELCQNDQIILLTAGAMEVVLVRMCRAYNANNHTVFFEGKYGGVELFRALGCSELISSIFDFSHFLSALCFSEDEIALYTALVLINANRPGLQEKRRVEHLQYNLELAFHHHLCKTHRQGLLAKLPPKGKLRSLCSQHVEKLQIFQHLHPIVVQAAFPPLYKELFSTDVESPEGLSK
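Compounds are pin-transferred onto Drosophila Schneider cells expressing a copper-inducible Gal4–ROR gamma transactivation domain fusion. After 1 hr, copper sulfate is added to 700 uM final; luciferase is read 20 hr later.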
Numbers without * were called inactive; i = inactive; ? = inconclusive; / = no result given. Calls come from the whole dose curve; as a rule, active = well fitted curve in the direction sought with a large enough effect; inconclusive = small, poorly fitted or top-dose-only effect, or another doubt; inactive = no such curve, though single readings can be large; an effect the other way counts as inactive or inconclusive. Potency is the fitted concentration of half-maximal effect.

SMILES	ATXN2 expr inh	TGFb inhibitor	Gal4-VP16 FLuc	HepG2 tox	ATXN viability	RORgamma inh
Cc1ccc(NC(=S)Nc2ccccn2)cc1C	3.2%	-1.3%	3.16µM*	-24.0%	?	0.708µM*
CCCCc1ccc(NC(=S)NCCN2CCOCC2)cc1	-16.2%	3.0%	?	-3.2%	i	10µM*
COC(=O)c1cc(=O)n(CCc2ccc(OC)c(OC)c2)c(=Nc2ccc(F)c(Cl)c2)s1	?	5.0%	?	0.9%	?	17.8µM*
COc1cccc(C(=O)NC(=S)Nc2cccnc2)c1	55.7%	-4.3%	-25.3%	-3.7%	i	?
O=C(CCBr)N1CCN(C(=O)CCBr)CC1	1.2%	/	-1.2%	/	i	-12.0%
COc1cc([C@@H]2c3cc4c(cc3[C@@H](O[C@@H]3O[C@@H]5CO[C@@H](c6cccs6)O[C@@H]5[C@H](O)[C@@H]3O)[C@H]3COC(=O)[C@H]23)OCO4)cc(OC)c1O	0.172µM*	/	/	/	/	/
c1ccc(-c2nnc3sc(-c4csc5c4CCCC5)nn23)cc1	3.3%	?	?	-23.9%	i	6.31µM*
Cc1cc(C)cc(NC(=S)NN)c1	-23.7%	-6.0%	?	-18.7%	i	7.94µM*
Cc1ccc(-n2cc[nH]c2=S)cc1C	-14.7%	10.3%	-91.9%	4.6%	i	0.0501µM*
COc1ccc(CCNC(=O)c2cnn3c2NC(=C2CC2)C=C3C(F)F)cc1OC	/	19.8%	/	-48.9%	/	/
COc1ccc2c(c1)CC/C2=N\OC(=O)c1ccccc1C	52.8%	21.2%	?	0.0%	i	3.98µM*
CC(C)CC(=O)NC(=S)Nc1ccccc1F	3.1%	?	?	-26.9%	i	10µM*
CCCCc1ccc(NC(=S)NCC2CCCO2)cc1 (configuration not stated)	-18.6%	-25.2%	?	-21.9%	i	2.82µM*
CN(C)S(=O)(=O)c1cccc(NC(=S)NCCc2ccccn2)c1	/	-6.2%	8.2%	11.3%	i	14.9%
COCCn1c(N)c(C(=O)c2cccc(S(=O)(=O)N3CCCCCC3)c2)c(=O)[nH]c1=O	-24.3%	-14.2%	/	-22.8%	i	/
CC(C)(C)c1ccc(C(=O)NC(=S)N2CCCC2)cc1	4.4%	0.0%	0.891µM*	-6.3%	i	0.708µM*
COc1cccc(CNC(=O)Cn2c(=O)nc(-c3ccccc3F)c3cc(Cl)ccc32)c1	/	1.6%	/	-9.1%	/	/
Cc1ccc(NC(=O)C(C)Sc2nc3c(c(=O)[nH]2)CCCC3)cc1Cl (configuration not stated)	/	?	/	-53.5%	/	/
CCCN1CCC(NCc2cn(C)nc2-c2ccc(Oc3ccccc3)cc2)CC1	/	?	?	1.26µM*	?	?
Cc1ccc(SCc2cn3ccccc3n2)cc1	-2.7%	-17.6%	?	-28.1%	i	10µM*
O=[N+]([O-])c1ccc(COc2cccc(CNc3ccc(F)cc3)c2)cc1	2.5%	?	4.7%	-22.9%	i	22.8%
Brc1ccc[n+](CCC2CCCCC2)c1	/	-0.6%	/	-8.9%	/	/
CC1(Cc2cccc(F)c2)C(=O)Nc2ccc(S(=O)(=O)NC3CCCCC3)cc21 (configuration not stated)	?	-24.3%	/	-26.9%	?	/
S=C(N/N=C/c1ccc(Cl)cc1)N1CCOCC1	-33.2%	1.7%	1.78µM*	12.1%	?	0.355µM*
Cc1cccc(-c2nc(SCC(=O)Nc3ccc4c(c3)OCO4)c(-c3ccccc3)[nH]2)c1	?	12.6µM*	/	-22.3%	?	/
